Molecular target: T1, SPIC (Homo sapiens, UniProt Q8N5J4 1-248)
T1 sequence: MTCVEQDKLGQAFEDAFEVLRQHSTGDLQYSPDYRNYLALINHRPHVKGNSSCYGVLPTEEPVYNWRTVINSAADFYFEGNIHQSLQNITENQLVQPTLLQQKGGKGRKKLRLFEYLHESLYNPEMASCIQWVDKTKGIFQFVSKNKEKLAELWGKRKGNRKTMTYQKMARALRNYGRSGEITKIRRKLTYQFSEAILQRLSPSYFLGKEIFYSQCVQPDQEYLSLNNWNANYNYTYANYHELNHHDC
Experiment: DAPPL (digital affinity profiling via proximity ligation, sequencing); 10 mM Tris-HCl pH 7.5, 50 mM NaCl, 1 mM DTT, 4% glycerol, room temperature, 30 min; GST-TFs on glutathione beads, 16-mer random dsDNA library, 0.1% formaldehyde crosslink after washing; high values mean tight binding
Conditions: protein: recombinant; tags: N-terminal GST; dsDNA, one strand shown
Procedure, shortened: (§1)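 Beads coated with glutathione captured GST-fused human transcription factors that had been expressed in yeast, and the factors were then given DNA barcodes and pooled with a tag-only sample. The pools were incubated with 200 nmole of a random double-stranded 16-mer DNA library in Tris/NaCl/DTT/glycerol buffer for 30 min at room temperature, washed, crosslinked with 0.1% formaldehyde and proximity-ligated with BsaI/T4 ligase at 37 °C for 1 h. PCR amplification and Illumina NextSeq500 sequencing came last. Binding signal is each hexamer's read frequency for a factor divided by its frequency for the tag-only sample.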

Row | Sequence | binding signal
1 | ATGCTA | 1.23 fold enrichment (6-mer frequency, TF over GST control)
2 | TTATGT | 1.17 fold enrichment (6-mer frequency, TF over GST control)
3 | TCTTGA | 1.21 fold enrichment (6-mer frequency, TF over GST control)
4 | ATGCTT | 1.6 fold enrichment (6-mer frequency, TF over GST control)
5 | CATCCT | 1.63 fold enrichment (6-mer frequency, TF over GST control)
6 | ACTGAT | 1.51 fold enrichment (6-mer frequency, TF over GST control)
7 | TTACTC | 1.24 fold enrichment (6-mer frequency, TF over GST control)
8 | TTGCCC | 1.28 fold enrichment (6-mer frequency, TF over GST control)
9 | ACGTCC | 1.59 fold enrichment (6-mer frequency, TF over GST control)
10 | AATGTT | 1.68 fold enrichment (6-mer frequency, TF over GST control)
11 | AATAGT | 1.28 fold enrichment (6-mer frequency, TF over GST control)
12 | CCAATC | 1.24 fold enrichment (6-mer frequency, TF over GST control)
13 | GTATCC | 1.96 fold enrichment (6-mer frequency, TF over GST control)
14 | ACAATT | 1.17 fold enrichment (6-mer frequency, TF over GST control)
15 | TTCTTT | 1.2 fold enrichment (6-mer frequency, TF over GST control)
16 | TAAAAC | 1.29 fold enrichment (6-mer frequency, TF over GST control)
17 | TCCTTC | 2.26 fold enrichment (6-mer frequency, TF over GST control)
18 | TTCGTA | 1.42 fold enrichment (6-mer frequency, TF over GST control)
19 | TAGCTA | 1.22 fold enrichment (6-mer frequency, TF over GST control)
20 | TATTTG | 1.25 fold enrichment (6-mer frequency, TF over GST control)

Molecular target: ELF4 (Homo sapiens, UniProt Q99607 1-663)
Sequence (Q99607 whole entry): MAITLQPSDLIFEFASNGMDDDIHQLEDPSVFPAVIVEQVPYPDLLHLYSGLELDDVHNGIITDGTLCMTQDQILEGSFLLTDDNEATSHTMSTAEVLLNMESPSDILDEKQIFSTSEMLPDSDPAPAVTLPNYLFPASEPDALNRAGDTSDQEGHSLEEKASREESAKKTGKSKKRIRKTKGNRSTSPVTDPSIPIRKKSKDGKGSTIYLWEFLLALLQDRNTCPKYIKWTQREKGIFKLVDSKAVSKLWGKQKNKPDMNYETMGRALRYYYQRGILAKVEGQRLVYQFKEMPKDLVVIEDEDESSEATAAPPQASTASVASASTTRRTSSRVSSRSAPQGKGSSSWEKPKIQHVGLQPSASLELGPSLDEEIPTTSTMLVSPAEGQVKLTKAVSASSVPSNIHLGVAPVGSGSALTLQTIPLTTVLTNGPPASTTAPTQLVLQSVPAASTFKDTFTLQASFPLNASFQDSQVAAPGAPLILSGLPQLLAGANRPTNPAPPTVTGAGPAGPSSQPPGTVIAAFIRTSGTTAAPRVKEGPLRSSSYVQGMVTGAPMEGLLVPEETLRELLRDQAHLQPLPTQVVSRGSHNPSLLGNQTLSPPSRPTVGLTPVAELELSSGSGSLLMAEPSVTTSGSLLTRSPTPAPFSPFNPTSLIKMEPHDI
Experiment: as above
Conditions: protein: recombinant; tags: N-terminal GST; dsDNA, one strand shown
Procedure, shortened: as §1

Row | Sequence | binding signal
21 | ATTGAT | 1.32 fold enrichment (6-mer frequency, TF over GST control)
22 | CATCTA | 1.17 fold enrichment (6-mer frequency, TF over GST control)
23 | CTGATT | 1.22 fold enrichment (6-mer frequency, TF over GST control)
24 | CGAATA | 1.11 fold enrichment (6-mer frequency, TF over GST control)
25 | AAGAAA | 1.19 fold enrichment (6-mer frequency, TF over GST control)
26 | AGTATT | 1.16 fold enrichment (6-mer frequency, TF over GST control)
27 | TAAATG | 1.25 fold enrichment (6-mer frequency, TF over GST control)
28 | TTTTGT | 1.41 fold enrichment (6-mer frequency, TF over GST control)
29 | TCTGCT | 1.3 fold enrichment (6-mer frequency, TF over GST control)
30 | TTGAAA | 1.21 fold enrichment (6-mer frequency, TF over GST control)
31 | ACAATA | 1.16 fold enrichment (6-mer frequency, TF over GST control)
32 | CCTAAG | 1.26 fold enrichment (6-mer frequency, TF over GST control)
33 | CTCAAT | 1.26 fold enrichment (6-mer frequency, TF over GST control)
34 | TACATA | 1.22 fold enrichment (6-mer frequency, TF over GST control)
35 | TATTTT | 1.4 fold enrichment (6-mer frequency, TF over GST control)
36 | TTAATG | 1.26 fold enrichment (6-mer frequency, TF over GST control)
37 | ATCGAT | 1.17 fold enrichment (6-mer frequency, TF over GST control)
38 | TCCATT | 1.29 fold enrichment (6-mer frequency, TF over GST control)
39 | CGTTAA | 1.12 fold enrichment (6-mer frequency, TF over GST control)
40 | TCTAGC | 1.26 fold enrichment (6-mer frequency, TF over GST control)
41 | ATGCTA | 1.3 fold enrichment (6-mer frequency, TF over GST control)
42 | TTATGT | 1.38 fold enrichment (6-mer frequency, TF over GST control)
43 | TCTTGA | 1.33 fold enrichment (6-mer frequency, TF over GST control)
44 | ATGCTT | 1.3 fold enrichment (6-mer frequency, TF over GST control)
45 | CATCCT | 1.62 fold enrichment (6-mer frequency, TF over GST control)
46 | ACTGAT | 1.23 fold enrichment (6-mer frequency, TF over GST control)
47 | TTACTC | 1.29 fold enrichment (6-mer frequency, TF over GST control)
48 | TTGCCC | 1.4 fold enrichment (6-mer frequency, TF over GST control)
49 | ACGTCC | 1.54 fold enrichment (6-mer frequency, TF over GST control)
50 | AATGTT | 1.57 fold enrichment (6-mer frequency, TF over GST control)

— article PMC7862700, “An all-to-all approach to the identification of sequence-specific readers for epigenetic DNA modifications on cytosine”
